Bioassay records from PubChem BioAssay.
KCNQ2 enhance: enhances the rat KCNQ2 potassium channel; CHO-K1 KCNQ2, FluxOR thallium flux fluorescence; active compounds read high; 310,000 compounds, 0.54% hits; B-score at 10 µM; AID 2239; O88943;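 active means fluorescence ratio B-score at least 3 SD of library B-scores, with initial fluorescence B-score within 3 of them, cut at about 5.3 in these data; same plate scores as AID 2156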;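 further: B-score of peak minus minimum over baseline fluorescence ratio after K+ and Tl+ stimulus; positive B-score means potentiation of KCNQ2 with more thallium influx and brighter signal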
KCNQ2 inh: inhibitors of rat KCNQ2 potassium channel; B-score at 10 µM; AID 2156; O88943; 310,000 compounds, 1.1% hits; CHO-K1 KCNQ2, FluxOR thallium flux, 20 min; active compounds read low;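 active means fluorescence ratio B-score at most minus 3 library SDs, with starting brightness B-score within 2 library SDs, cut at about -5.5 in these data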
KCNQ2 block conf: confirmation of rat KCNQ2 potassium channel inhibitors | shares compounds with KCNQ2 inh | activity change, negative = inhibition, % at 10 µM | KCNQ2-expressing cells, thallium flux, inhibition; active compounds read low | 1,000 compounds, 57% hits;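 further: 0% = vehicle wells and values are ratio percent relative to vehicle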
KCNQ1 spec: human KCNQ1 activity in KCNQ2 inhibitor specificity screen; shares compounds with KCNQ2 inh; KCNQ1-expressing cells, FluxOR thallium flux fluorescence; active compounds read low; activity change, negative = inhibition, % at 10 µM; 1,000 compounds, 15% hits;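 active means activity change at least 3 SD of negative controls below their mean in both duplicate wells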;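 further: CHO cells stably transfected with KCNQ1 and depolarized by potassium stimulus; peak minus minimum fluorescence over baseline after thallium addition; 0% = vehicle negative control and -100% = blank without thallium stimulus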
Target sequence (P51787 whole entry, looked up): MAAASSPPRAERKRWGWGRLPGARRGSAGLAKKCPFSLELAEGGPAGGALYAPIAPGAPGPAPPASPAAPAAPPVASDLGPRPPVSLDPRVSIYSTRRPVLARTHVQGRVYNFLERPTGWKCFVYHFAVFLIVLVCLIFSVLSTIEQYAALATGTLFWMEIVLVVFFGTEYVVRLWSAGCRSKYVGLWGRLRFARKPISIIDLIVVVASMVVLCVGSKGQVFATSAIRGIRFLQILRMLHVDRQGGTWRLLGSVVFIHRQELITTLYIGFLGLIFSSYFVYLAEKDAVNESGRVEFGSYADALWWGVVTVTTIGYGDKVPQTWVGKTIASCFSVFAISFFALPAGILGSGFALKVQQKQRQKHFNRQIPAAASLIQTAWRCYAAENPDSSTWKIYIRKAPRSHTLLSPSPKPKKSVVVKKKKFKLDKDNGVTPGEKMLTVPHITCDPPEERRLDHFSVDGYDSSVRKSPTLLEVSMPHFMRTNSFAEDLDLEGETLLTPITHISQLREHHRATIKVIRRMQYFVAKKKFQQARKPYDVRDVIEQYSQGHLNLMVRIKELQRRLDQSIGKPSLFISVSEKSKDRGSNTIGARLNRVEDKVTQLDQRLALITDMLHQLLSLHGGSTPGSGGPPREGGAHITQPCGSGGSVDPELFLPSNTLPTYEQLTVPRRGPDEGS
CHO parental ctr: activity in parental CHO cells lacking KCNQ2 | shares compounds with KCNQ2 inh | thallium flux counter-screen; active compounds read low | activity change, % at 10 µM | 1,000 compounds, 14% hits | AID 493029;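 further: 0% = vehicle negative controls with stimulus buffer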
KCNQ2 inh confirm: blocks rat KCNQ2 current in automated patch clamp; shares compounds with KCNQ2 inh; KCNQ2-expressing cells; calls only at 10 µM; 550 compounds, 49% hits; AID 588531
The depositor's hits bear a star; i = inactive; x = no result shown; + = active, no number. Hits are enriched below; roughly 1.6% of the tested compounds scored in any of these assays. Unless noted, how the calls were made is not given here.

SMILES | KCNQ2 enhance | KCNQ2 inh | KCNQ2 block conf | KCNQ1 spec | CHO parental ctr | others
CC1CCCC(NC(=O)CCC(=O)NCc2ccccc2)C1C (stereo not drawn) | 2.5 | i | x | x | x
Cc1ccc(Cl)c(NC(=O)CN2CCNC(=O)C2)c1Cl | 0.95 | i | x | x | x
O=C(O)c1cnc(-c2ccccc2)nc1Oc1ccc(Cl)cc1 | -7.5 | -7.5* | -20%* | i | i | KCNQ2 inh confirm=+
Cc1ccc2nc(SCC(=O)NCc3ccc(F)cc3)nc(=O)n2c1 | 0.49 | i | x | x | x
O=C(/C=C/c1ccccc1O)c1ccco1 | x | i | x | x | x
c1cc2c(cc1C1CCCCC1)c1c3n2CCCNC3CCC1 (stereo not drawn) | -12 | -12* | -34%* | i | i | KCNQ2 inh confirm=i
COc1cccc(C(C[N+](=O)[O-])c2c(C)[nH]n(-c3ccccc3)c2=O)c1 (stereo not drawn) | -12 | -12* | i | i | i
COc1cccc(OC)c1C(=O)Nc1ccc2c(c1)N(S(=O)(=O)c1cccs1)CCC2 | 1.2 | i | x | x | x
CSCC[C@H](NC(=O)[C@H](Cc1ccccc1)n1c(=O)[nH]c2ccccc2c1=O)C(=O)NCC1CCC(C(=O)O)CC1 (stereo partly drawn) | x | i | x | x | x
Cc1c(C)n(C(=O)CSc2nc3ccccc3[nH]2)c2ccccc12 | -11 | -11* | -30%* | i | i | KCNQ2 inh confirm=i
Cc1ccc(NC(=O)c2cc(C(C)(C)C)nn2Cc2ccccc2)cc1 | x | i | x | x | x
O=c1ccc(-c2ccc(S(=O)(=O)Nc3ccc(F)cc3)o2)n[nH]1 | 0.94 | i | x | x | x
Cc1cc(C(=O)NN)c(Cl)cc1Cl | x | i | x | x | x
CCN(CC)C(=O)c1ccc2c(=O)n(Cc3cccc(Br)c3)c(=S)[nH]c2c1 | 0.07 | i | x | x | x
Cc1oc(-c2ccccc2Cl)nc1CS(=O)(=O)CC(=O)NC1CCCC1 | 1.4 | i | x | x | x
CSc1c(CC(=O)Nc2ccccc2)n(C)c2ccccc12 | x | i | x | x | x
COc1ccc(-c2cc(C(=O)Nc3ccccc3N3CCOCC3)c3ccccc3n2)cc1OC | -8.2 | -8.2* | -38%* | -35%* | -28%* | KCNQ2 inh confirm=+
CC1CCN(C(=O)/C(=C/c2ccccc2Cl)c2ccccc2)CC1 | -7.5 | -7.5* | -32%* | i | i | KCNQ2 inh confirm=i
Cn1cnnc1SCCC(=O)Nc1ccccc1 | -8.3 | -8.3* | i | i | i
CCCC[C@@H]1C[C@H]1[C@@H](NC(=O)c1ccco1)c1ccc(Cl)cc1 | x | i | x | x | x
CC(C)[C@H](NC(=O)c1ccco1)C(=O)N(C)Cc1c(F)cccc1Cl | x | i | x | x | x
Nc1ccccc1C(O)(Cc1ccccc1)c1ccccc1 (stereo not drawn) | 0.16 | i | x | x | x
O=C(Nc1ccc(C(=O)O)cc1)/C(=C\c1ccccc1)NC(=O)c1ccco1 | 0.24 | i | x | x | x
COc1ccc(CCN(C)C(=O)c2cc(-c3ccccc3)nc3ccc(C)cc23)cc1OC | -7.1 | -7.1* | -34%* | -34%* | -26%* | KCNQ2 inh confirm=+
O=C(Cn1c(=O)n(Cc2ccco2)c(=O)c2c3c(sc21)CCCCC3)Nc1ccccc1 | x | i | x | x | x
SMILES | KCNQ2 enhance | KCNQ2 inh | KCNQ2 block conf | KCNQ1 spec | CHO parental ctr | others
Cc1cc(C)n(-c2nc3ccccc3c(=O)n2OCc2ccc(F)cc2)n1 | x | i | x | x | x
O=C(/C=C/c1ccccc1)NCc1ccc2c(c1)OCO2 | 2 | i | x | x | x
Cc1c(CCOC(=O)CC23CC4CC(CC(C4)C2)C3)sc[n+]1CC(=O)c1ccc(Br)cc1 | -10 | -10* | -28%* | i | i | KCNQ2 inh confirm=+
Cc1cc(C)n(-c2nc3ccccc3c(=O)n2OCc2ccc(Cl)cc2)n1 | -7.6 | -7.6* | i | i | i
CC(C)c1nc(N2CCN(C(=O)c3ccco3)CC2)c2c3c(sc2n1)CCCC3 | -8.7 | -8.7* | i | i | i
O=S(=O)(NCC(c1ccco1)N1CCc2ccccc2C1)c1ccc(F)cc1 (stereo not drawn) | x | i | x | x | x
CCCCN(CC)CCNC(=O)c1cc2c(-c3ccc(Cl)cc3)nn(C)c2s1 | -8.4 | -8.4* | -35%* | i | i | KCNQ2 inh confirm=i
COc1ccccc1NC(=O)CNC(=O)Cn1cnc2sc(C)c(C)c2c1=O | x | i | x | x | x
Cc1nc(NC(=O)C2CC2)sc1C(=O)Nc1ccccc1Cl | x | i | x | x | x
O=C(N1CCCC1)C(F)(F)Oc1ccc(F)cc1 | 0.21 | i | x | x | x
COc1cccc(-c2cc(C(F)(F)F)n3ncc(C(=O)N4CCc5ccccc5C4)c3n2)c1 | x | i | x | x | x
O=C(NC12CC3CC(CC(C3)C1)C2)N(Cc1ccccc1)Cc1ccncc1 | -11 | -11* | -34%* | i | i | KCNQ2 inh confirm=+
CCC(C)c1ccc(NC(=S)NC2CCN(Cc3ccccc3)CC2)cc1 (stereo not drawn) | x | i | x | x | x
CCOC(=O)c1c(-c2cccs2)csc1NC(=O)COC(=O)c1c(C)noc1C | -10 | -10* | -24%* | i | i | KCNQ2 inh confirm=i
O=C(c1ccc(CS(=O)c2ccccc2Cl)o1)N1CCN(c2ccccc2)CC1 (stereo not drawn) | x | i | x | x | x
CCN1C(=O)Cc2cc(S(=O)(=O)NCCc3ccccc3)ccc21 | 1.2 | i | x | x | x
CCN(CC(=O)NCc1cccs1)C(=O)c1cc(S(=O)(=O)NCc2ccccc2)ccc1C | x | i | x | x | x
CN(C(=O)c1ccc2c(c1)OCO2)C1(C)CCS(=O)(=O)C1 (stereo not drawn) | 0.26 | i | x | x | x
Cc1ccccc1OCC(=O)Nc1ccccc1-c1ccccc1 | -6.6 | -6.6* | i | i | i
COc1ccc(Cl)cc1C(=O)N(Cc1nc(-c2cccc(C)c2)no1)C(C)C | x | i | x | x | x
CCN(Cc1ccccc1)C(c1ccc(C)cc1)c1nnnn1C(C)(C)CC (stereo not drawn) | -8.8 | -8.8* | -28%* | i | i | KCNQ2 inh confirm=i
Cc1sc2ncn(CCn3cnc4sc(C)c(C)c4c3=O)c(=O)c2c1C | x | i | x | x | x
O=C(NC1CCN(C(=O)Nc2ccc(F)cc2)CC1)c1ccccc1F | x | i | x | x | x
CCN(CC)CCNC(=O)C1c2cc(OC)c(OC)cc2C(=O)N(C)C1c1cccs1 (stereo not drawn) | 1.2 | i | x | x | x
Cc1n[nH]c(=O)c2c(NC(=O)CSc3nc4ccccc4c(=O)n3CCCOC(C)C)oc(C)c12 | x | i | x | x | x
SMILES | KCNQ2 enhance | KCNQ2 inh | KCNQ2 block conf | KCNQ1 spec | CHO parental ctr | others
CCCCn1c(N)c(N(CCOC)C(=O)CCNC(=O)c2ccc(Br)cc2)c(=O)[nH]c1=O | x | i | x | x | x
COc1cc(C(=O)NCCN2CCN(C(=O)c3cc(OC)c(OC)c(OC)c3)CC2)cc(OC)c1OC | x | i | x | x | x
Cc1c(CCOC(=O)CC23CC4CC(CC(C)(C4)C2)C3)sc[n+]1CC(=O)c1ccccc1 | -7.8 | -7.8* | i | i | i
Cn1cccc1/C=N/NC(=O)c1sc2ccccc2c1Cl | x | i | x | x | x
COc1cc2nc(Nc3ccc(C)c(C)c3)nc(N)c2cc1OC | x | i | x | x | x
CC(C)(C)OC(=O)N1CCCC1C(=O)NCCc1ccccc1 (stereo not drawn) | 0.63 | i | x | x | x
Cc1cc(C)c(S(=O)(=O)N(C)c2ccccc2)c(C)c1 | -7.5 | -7.5* | -31%* | i | i | KCNQ2 inh confirm=i
